According to PubChem BioAssay (Tox21):
Values joined by “and” are separate entries in the source; they are usually repeats but may differ in a detail not shown here. Identical values can stand only once. Results filed as inconclusive are left out. Where a structure was tested more than once in an assay, its records may differ in their call. Active and inactive are the calls of the source. Unless noted, calls follow the shape of the dose curve; as a rule, active = well fitted curve in the direction sought with a large enough effect in the repeat runs; inconclusive = weak or mixed curves; inactive = no such curve, though single readings can be large; an effect the other way counts as inactive or inconclusive.

Legend:
[1] = qHTS assay to identify small molecule agonists of the peroxisome proliferator-activated receptor delta (PPARd) signaling pathway - cell viability counter screen (AID 743211); also: nearly all actives have a fitted effect of over 55% in size; also: potency is read from the fitted curve at half-maximal effect
In short: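 Viability of GeneBLAzer PPARd UAS-bla HEK293H cells was assessed after 17 h compound incubation at 37C, using CellTiter-Glo reagent added after the reporter read and luminescence recorded 30 min later.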

[2] = qHTS assay to identify small molecule antagonists of the peroxisome proliferator-activated receptor delta (PPARd) signaling pathway - cell viability counter screen (AID 743213); also: nearly all actives have a fitted effect of over 50% in size; also: potency is read from the fitted curve at half-maximal effect
In short: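 Same-well viability: cells pre-incubated 5 h, dosed with compound plus 300 nM L165041, kept 17 h at 37 C, FRET substrate 2 h RT, then CellTiter-Glo 30 min RT and luminescence.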

[3] = target: Peroxisome proliferator-activated receptor delta (Homo sapiens) (UniProt Q03181); assay: qHTS assay to identify small molecule antagonists of the peroxisome proliferator-activated receptor delta (PPARd) signaling pathway (AID 743215; active = well fitted inhibition curve with a large enough effect in the signal ratio in the repeat runs, not every such curve was filed as active; the % refers to the signal ratio;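 also: cells stimulated with agonist L165041 at 300 nM final during compound exposure; series mostly up to about 62 µM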)
Peroxisome proliferator-activated receptor delta (Homo sapiens), sequence (Q03181 whole entry, looked up): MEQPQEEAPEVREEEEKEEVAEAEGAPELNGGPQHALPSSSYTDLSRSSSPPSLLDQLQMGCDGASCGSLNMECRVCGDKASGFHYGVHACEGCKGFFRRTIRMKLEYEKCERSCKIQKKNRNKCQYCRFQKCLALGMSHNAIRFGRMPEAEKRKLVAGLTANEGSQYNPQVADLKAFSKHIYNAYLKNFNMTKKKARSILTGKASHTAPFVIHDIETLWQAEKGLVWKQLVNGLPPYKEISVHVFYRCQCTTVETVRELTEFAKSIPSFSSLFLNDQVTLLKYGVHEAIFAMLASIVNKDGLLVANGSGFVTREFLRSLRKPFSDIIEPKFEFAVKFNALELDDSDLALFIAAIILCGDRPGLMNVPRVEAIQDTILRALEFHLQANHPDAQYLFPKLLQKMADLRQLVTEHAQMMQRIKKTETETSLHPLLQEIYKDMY
In short: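 Antagonist-mode beta-lactamase reporter screen: HEK293H cells with UAS-bla under PPARd control, stimulated by 300 nM L165041 (final) alongside test compound for 17 h at 37 C, then FRET fluorescence after 2 h substrate incubation.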

[4] = qHTS assay to identify small molecule agonists of the farnesoid-X-receptor (FXR) signaling pathway - cell viability counter screen (AID 743218); also: nearly all actives have a fitted effect of over 45% in size; also: potency is read from the fitted curve at half-maximal effect
In short: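 In GeneBLAzer FXR-UAS-bla HEK 293T cells, compounds act for 16 h at 37 C. Cell viability is then scored in the reporter wells by CellTiter-Glo, 30 min at RT, luminescence.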

[5] = target: Vitamin D3 receptor (Homo sapiens) (UniProt P11473); assay: qHTS assay to identify small molecule antagonists of the vitamin D receptor (VDR) signaling pathway (AID 743223; active = well fitted inhibition curve with a large enough effect in the signal ratio in the repeat runs, not every such curve was filed as active; the % refers to the signal ratio)
Vitamin D3 receptor (Homo sapiens), sequence (P11473 whole entry, looked up): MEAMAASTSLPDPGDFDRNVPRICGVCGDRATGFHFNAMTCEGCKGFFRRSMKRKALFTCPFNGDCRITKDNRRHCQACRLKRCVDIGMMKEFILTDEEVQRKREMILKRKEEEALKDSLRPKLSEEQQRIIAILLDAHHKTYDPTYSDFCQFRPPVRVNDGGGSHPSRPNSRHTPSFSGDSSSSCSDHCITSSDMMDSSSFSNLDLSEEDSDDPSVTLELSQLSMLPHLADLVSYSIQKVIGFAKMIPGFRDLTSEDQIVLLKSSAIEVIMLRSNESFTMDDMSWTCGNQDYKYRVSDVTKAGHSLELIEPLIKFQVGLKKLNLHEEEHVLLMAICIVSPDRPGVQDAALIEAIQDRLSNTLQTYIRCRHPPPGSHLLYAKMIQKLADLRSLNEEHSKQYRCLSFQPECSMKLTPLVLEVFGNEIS
In short: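 Fluorescence from LiveBLAzer B/G FRET substrate, read after 2 h at room temperature, reflects beta-lactamase reporter activity in VDR-bla cells treated 16 h at 37C with compounds and agonist 1alpha,25-dihydroxyvitamin D3 (3 nM final).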

[6] = qHTS assay to identify small molecule agonists of the vitamin D receptor (VDR) signaling pathway - cell viability counter screen (AID 743224); also: nearly all actives have a fitted effect of over 50% in size; also: potency is read from the fitted curve at half-maximal effect
In short: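 VDR-bla cell line, quantitative HTS format; 16 h compound incubation (37C, 5% CO2); ATP-based CellTiter-Glo luminescence measured in the reporter assay wells.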

[7] = qHTS assay to identify small molecule antagonists of the vitamin D receptor (VDR) signaling pathway - cell viability counter screen (AID 743225); also: nearly all actives have a fitted effect of over 50% in size; also: potency is read from the fitted curve at half-maximal effect
In short: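 Cells (VDR-UAS-bla HEK 293T) are plated, rested 4 h at 37C, dosed with compound and 3 nM final 1-alpha,25-dihydroxy vitamin D3, and incubated 16 h. Viability is taken from CellTiter-Glo luminescence in the reporter wells.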

[8] = qHTS assay to identify small molecule agonists of the NFkB signaling pathway - cell viability counter screen (AID 1159515; calls by dose curve; also: series mostly up to about 61 µM; nearly all actives have a fitted effect of over 55% in size)
In short: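 Viability in NFkB-bla ME-180 cells was measured by CellTiter-Glo luminescence, 30 min room temperature, in wells already treated 5 hr with compounds and read for reporter FRET.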

[9] = qHTS assay to identify small molecule agonists of the endoplasmic reticulum stress response signaling pathway (AID 1159516; active = well fitted activation curve with a large enough effect in the signal ratio in the repeat runs, not every such curve was filed as active; the % refers to the signal ratio)
In short: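 ER stress element reporter (bla) in HeLa. 1,500 cells/well, overnight attachment; 5 hr compound; 2 hr RT substrate; dual-emission fluorescence.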

[10] = qHTS assay to identify small molecule agonists of the endoplasmic reticulum stress response signaling pathway - cell viability counter screen (AID 1159517; calls by dose curve;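 also: HeLa cells carrying an ER stress response element beta-lactamase reporter; series mostly up to about 61 µM; nearly all actives have a fitted effect of over 50% in size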)
In short: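 Luminescence readout: CellTiter-Glo, 30 min RT, same wells as the ESRE-bla reporter read. HeLa ESRE-bla, 1,500 cells/well, o/n 37 C; cpd 5 hr 37 C/5% CO2.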

[11] = qHTS assay to identify small molecule antagonists of the retinoid-related orphan receptor gamma (ROR-gamma) signaling pathway - cell viability counter screen (AID 1159520); also: nearly all actives have a fitted effect of over 50% in size
In short: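 Tet-on ROR gamma CHO cells (1,000/well) were plated 4 hr, given compounds in DMSO for 2 hr at 37 C, then induced with 1 uM final doxycycline for 16 hr. Viability was read as ATP by CellTiter-Glo luminescence after 30 min.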

[12] = target: Nuclear receptor ROR-gamma (Homo sapiens) (UniProt P51449); assay: qHTS assay to identify small molecule antagonists of the retinoid-related orphan receptor gamma (ROR-gamma) signaling pathway (AID 1159521; also: nearly all actives have a fitted effect of over 50% in size; also: potency is read from the fitted curve at half-maximal effect)
In short: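 RORγ antagonism is scored from reduced reporter luminescence in Tet-on CHO cells. Induction used 1 uM final doxycycline hyclate for 16 h at 37 C, following a 2 h compound exposure.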

[13] = qHTS assay to identify small molecule agonists of the AP-1 signaling pathway - cell viability counter screen (AID 1159525; calls by dose curve; also: nearly all actives have a fitted effect of over 55% in size; also: potency is read from the fitted curve at half-maximal effect)
In short: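 ME-180 AP-1-bla, 2500 cells/well, Opti-MEM + 0.5% dialyzed FBS; overnight 37 °C; cpd 15-pt titration, 5 h 37 °C; CellTiter-Glo 30 min RT; luminescence read; normalised to TOAB and DMSO controls.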

[14] = qHTS assay to identify small molecule agonists of the AP-1 signaling pathway (AID 1159526; calls by dose curve)
[15] = target: Retinoic acid receptor RXR-alpha (Homo sapiens) (UniProt P19793); assay: qHTS assay to identify small molecule agonists of the RXR signaling pathway (AID 1159527; calls by dose curve; also: nearly all actives have a fitted effect of over 35% in size; also: potency is read from the fitted curve at half-maximal effect)
Retinoic acid receptor RXR-alpha (Homo sapiens), sequence (P19793 whole entry, looked up): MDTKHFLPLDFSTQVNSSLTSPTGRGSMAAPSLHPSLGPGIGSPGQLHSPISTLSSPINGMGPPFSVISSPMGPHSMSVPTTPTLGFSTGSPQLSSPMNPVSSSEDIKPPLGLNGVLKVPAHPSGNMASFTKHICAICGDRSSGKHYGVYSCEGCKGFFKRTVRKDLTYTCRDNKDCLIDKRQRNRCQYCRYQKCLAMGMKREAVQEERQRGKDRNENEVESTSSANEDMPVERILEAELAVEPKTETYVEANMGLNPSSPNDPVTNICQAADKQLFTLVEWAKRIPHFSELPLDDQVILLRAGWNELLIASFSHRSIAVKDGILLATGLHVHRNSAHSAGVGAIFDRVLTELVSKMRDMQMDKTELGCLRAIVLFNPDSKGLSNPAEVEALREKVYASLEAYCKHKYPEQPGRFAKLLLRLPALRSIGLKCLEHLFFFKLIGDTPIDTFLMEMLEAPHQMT
In short: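 qHTS of the Tox21 10K library in GeneBLAzer RXR-alpha HEK 293T cells carrying a beta-lactamase reporter […]; 16 hr treatment, 9-cis retinoic acid as agonist control, FRET read-out.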

[16] = qHTS assay to identify small molecule antagonists of the farnesoid-X-receptor (FXR) signaling pathway - cell viability counter screen (AID 743221; active = well fitted cell-killing curve with a large enough effect in the repeat runs, not every such curve was filed as active; also: nearly all actives have a fitted effect of over 50% in size; also: potency is read from the fitted curve at half-maximal effect)
In short: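 Quantitative HTS of the Tox21 10K library run in parallel with the beta-lactamase reporter read. HEK 293T cells carrying a UAS-driven bla reporter got compound and 50 uM CDCA (final) for 16 h; ATP-based luminescence followed.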

[17] = target: Bile acid receptor (Homo sapiens) (UniProt Q96RI1); assay: qHTS assay to identify small molecule antagonists of the farnesoid-X-receptor (FXR) signaling pathway (AID 743217; active = well fitted inhibition curve with a large enough effect in the signal ratio in the repeat runs, not every such curve was filed as active; the % refers to the signal ratio)
Bile acid receptor (Homo sapiens), sequence (Q96RI1 whole entry, looked up): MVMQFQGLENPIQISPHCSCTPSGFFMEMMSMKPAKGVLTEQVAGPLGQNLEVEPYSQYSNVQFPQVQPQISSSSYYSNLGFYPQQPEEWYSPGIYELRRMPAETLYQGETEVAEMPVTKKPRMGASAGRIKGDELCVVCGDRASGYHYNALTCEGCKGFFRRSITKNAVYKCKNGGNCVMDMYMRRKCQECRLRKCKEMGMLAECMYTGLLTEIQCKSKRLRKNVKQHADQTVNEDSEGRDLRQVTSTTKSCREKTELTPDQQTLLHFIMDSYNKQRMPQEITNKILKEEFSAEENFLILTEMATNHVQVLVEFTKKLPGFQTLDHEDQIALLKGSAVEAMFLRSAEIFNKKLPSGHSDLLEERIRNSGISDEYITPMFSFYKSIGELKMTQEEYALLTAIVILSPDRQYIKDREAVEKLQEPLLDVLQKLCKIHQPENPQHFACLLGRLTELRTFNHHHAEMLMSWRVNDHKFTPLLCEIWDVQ
In short: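 Beta-lactamase reporter under UAS control in HEK 293T cells; compound exposure 16 h at 37 °C in the presence of chenodeoxycholic acid (50 uM final); signal from B/G FRET substrate after 2 h at room temperature.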

[18] = target: Bile acid receptor (Homo sapiens) (UniProt Q96RI1); assay: qHTS assay to identify small molecule agonists of the farnesoid-X-receptor (FXR) signaling pathway (AID 743220; active = well fitted activation curve with a large enough effect in the signal ratio in the repeat runs, not every such curve was filed as active; the % refers to the signal ratio)
In short: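 Beta-lactamase reporter under UAS control in GeneBLAzer FXR HEK 293T cells (5000/well) measured with LiveBLAzer FRET substrate after 2 h at room temperature. Compound exposure lasted 16 h at 37C.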

[19] = target: Vitamin D3 receptor (Homo sapiens) (UniProt P11473); assay: qHTS assay to identify small molecule agonists of the vitamin D receptor (VDR) signaling pathway (AID 743222; calls by dose curve)
In short: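 Agonist activity measured in VDR-bla reporter cells. Exposure 16 h, 37C, 5% CO2; detection by B/G FRET substrate, 2 h RT.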

[20] = target: Peroxisome proliferator-activated receptor delta (Homo sapiens) (UniProt Q03181); assay: qHTS assay to identify small molecule agonists of the peroxisome proliferator-activated receptor delta (PPARd) signaling pathway (AID 743212; calls by dose curve)
In short: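 GeneBLAzer PPARd UAS-bla HEK293H cells (beta-lactamase reporter under UAS control), plated and rested 5 h at 37 C, then exposed to compounds in DMSO at 37 C; LiveBLAzer B/G FRET substrate added, 2 h room temperature, fluorescence read.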

Measured: Potency

CC(=O)C(C)C
not listed: [16] | [17] | [18] | [19] | [20]
inactive: all other assays above

Cc1ccncc1
not listed: [3] | [7] | [17] | [18] | [19] | [20]
inactive: all other assays above

NCCNCCNCCN
not listed: [3] | [19] | [20]
inactive: all other assays above

NC1CCCCC1N (configuration not stated)
not listed: [3] | [7] | [20]
inactive: all other assays above

CC[N+](CC)(CC(=O)Nc1c(C)cccc1C)Cc1ccccc1
not listed: [3] | [5] | [7] | [16] | [17] | [18] | [19] | [20]
inactive: all other assays above

CC(CN1c2ccccc2Sc2ccccc21)N(C)C (configuration not stated)
inactive: [8] | [9] | [10] | [11] | [13] | [15]
active: [1] 49.5 µM and 21.9 µM | [2] 49.5 µM and 24.5 µM | [4] 49.5 µM and 27.5 µM | [16] 49.5 µM | [6] 49.5 µM and 43.6 µM | [7] 21.9 µM | [12] 24.6 µM and 54.5 µM

C=CC(=O)NCOCCCC
not listed: [7] | [15] | [17] | [18] | [20]
inactive: all other assays above

CC(=O)OC/C=C(\C)CCC=C(C)C
not listed: [5] | [10] | [16] | [17] | [18] | [19]
inactive: all other assays above

O=C1O[C@H]([C@H](O)CO)C(O)=C1O
not listed: [3] | [5] | [7] | [10] | [17] | [18] | [19] | [20]
inactive: all other assays above

CC(COCC(C)OC(=O)c1ccccc1)OC(=O)c1ccccc1 (configuration not stated)
not listed: [10] | [15] | [19] | [20]
inactive: all other assays above

CCCOC(=O)NCCCN(C)C
21.9 µM (active) and inactive: [15]
not listed: [3] | [10] | [17] | [18] | [20]
inactive: all other assays above

CC1=CC(=O)CC(C)(C)C1
2.5 µM (active) and inactive: [12]
25.3 µM (active) and inactive: [13]
not listed: [10] | [17] | [18] | [19] | [20]
inactive: all other assays above

CC(=O)OCCC(C)C
not listed: [5] | [10] | [17] | [18] | [19]
inactive: all other assays above

COc1ccc([C@@H]2CC(=O)c3c(O)cc(O[C@@H]4O[C@H](CO[C@@H]5O[C@@H](C)[C@H](O)[C@@H](O)[C@H]5O)[C@@H](O)[C@H](O)[C@H]4O)cc3O2)cc1OC
not listed: [3] | [7] | [10] | [16] | [20]
inactive: all other assays above

CN=C(NC#N)NCCSCc1nc[nH]c1C
not listed: [7] | [10] | [20]
inactive: all other assays above

C1CCCNCC1
not listed: [5] | [7] | [10] | [16] | [17] | [18] | [19] | [20]
inactive: all other assays above

Cc1ncc(CO)c(CO)c1O
not listed: [10] | [16] | [19]
inactive: all other assays above

COc1cc(NC(=O)CC(C)=O)c(OC)cc1Cl
not listed: [3] | [5] | [10] | [17] | [18] | [19] | [20]
inactive: all other assays above

O=C(Cl)c1ccc(C(=O)Cl)cc1
not listed: [10] | [17] | [18] | [20]
inactive: all other assays above

N#CCC(=O)O
not listed: [7] | [10] | [16] | [17] | [18] | [19] | [20]
inactive: all other assays above

CCN(CC)CCNC(=O)c1ccc(N)cc1
inactive: [1] | [2] | [4] | [8] | [9] | [11] | [12] | [13] | [14] | [15]

NC(=O)NC(N)=O
not listed: [5] | [7] | [10] | [17] | [18] | [19]
inactive: all other assays above

CC(C)c1ccc(C(C)C)cc1
not listed: [3] | [7] | [10] | [16] | [20]
inactive: all other assays above
